B2AR arrestin: qHTS assay of beta-arrestin-biased ligands of beta2-adrenergic receptor. hit rate 0.02% among 330,000. AID 492947, 2010. beta-arrestin recruitment to beta2AR, cell-based reporter. Potency, µM (top dose mostly 46.1 µM), usual class: activators; active = well fitted activation curve with a large enough effect; inconclusive = small, poorly fitted or top-dose-only effect; note: nearly all actives have a fitted effect of over 65% in size
Target sequence (P07550 whole entry, looked up): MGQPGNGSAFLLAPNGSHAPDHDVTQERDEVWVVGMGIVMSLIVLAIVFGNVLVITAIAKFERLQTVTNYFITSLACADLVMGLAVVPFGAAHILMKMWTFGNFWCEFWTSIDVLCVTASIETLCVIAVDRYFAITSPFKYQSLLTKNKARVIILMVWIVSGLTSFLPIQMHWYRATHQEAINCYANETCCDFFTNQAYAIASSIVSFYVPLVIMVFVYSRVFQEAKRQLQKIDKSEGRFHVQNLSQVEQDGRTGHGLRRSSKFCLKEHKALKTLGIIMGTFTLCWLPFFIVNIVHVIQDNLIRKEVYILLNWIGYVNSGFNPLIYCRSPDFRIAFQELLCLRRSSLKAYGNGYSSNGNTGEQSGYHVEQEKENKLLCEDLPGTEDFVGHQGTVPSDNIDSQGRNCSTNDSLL
DRD3 antagonist: qHTS of D3 Dopamine Receptor Antagonist: qHTS; D(3) dopamine receptor (Homo sapiens), P35462; D3R cells, DiscoveRx beta-arrestin luminescence, antagonist mode; stronger effect = lower value; max response, negative = inhibition, %; hit rate 2.5% among 360,000; in the data active = max response below about -50%; inconclusive = no clear call, values can overlap the other calls
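Cells plated overnight at 1500 cells/well, then exposed to library compounds with dopamine controls for 90 minutes at 37 degrees C. DiscoveRx reagent added for 30–60 minutes at room temperature; luminescence read, quantitative HTS format.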
Giardia killer: Small Molecules that selectively kill Giardia lamblia: qHTS. Giardia lamblia trophozoite viability. activity change, % at 7.66 µM, hits read low. hit rate 0.15% among 340,000. AID 540267, 2011; in the data active = activity change below about -80%; inconclusive = between about -30% and that limit;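 note: parasites exposed to compound for two days anaerobically before the ATP read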
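Trophozoite viability was measured as ATP-dependent luminescence, read 15-30 min after reagent addition. Before that, parasites at 100 cells/well were exposed to compounds for 48 h, anaerobically, at 37 deg C.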
D3 ag: qHTS of D3 Dopamine Receptor Agonist: qHTS | max activation, % | D3R DiscoveRx beta-arrestin cells, luminescence, 90 min | hit rate 0.58% among 410,000; in the data active = max activation above about 30%
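Agonist-mode cell screen: cells plated at 1500/well and incubated overnight at 37 °C, then exposed to library compounds for 90 min at 37 °C. Detection reagent was added for 30–60 min at room temperature, and luminescence was read.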
A number is an active result; 0 = inactive; ? = inconclusive; - = not tested or not shown; ! = a repeat was not active; [ ] = dose if it differs, or a comment. The list is not random: actives were taken first. Their share in the collection is about 2.8%.

SMILES | B2AR arrestin | DRD3 antagonist | Giardia killer | D3 ag
O=C(N/N=C/c1ccc(O)cc1O)c1ccc(NC(=O)C2CCCCC2)cc1 | 0 | 0 | 0 | 0
Cc1c(CC(=O)NCCc2ccc(Cl)cc2)c(=O)oc2c(C)c3occ(C(C)(C)C)c3cc12 | - | - | - | 0
O=C1NC[C@H](c2ccccc2)OC(=O)[C@@H](Cc2ccc(F)cc2)CC/C=C/C[C@H]1CC(=O)N(CCO)Cc1ccccc1 | 0 | 0 | 0 | 0
O=C(Nc1ccccc1F)c1ccc(O)c2ncccc12 | 0 | - | - | -
Cc1c(CC(=O)NCc2ccccc2)c(=O)oc2c(C)c(O)ccc12 | - | - | - | 0
Cn1c(=O)cc(SCC(=O)NCCCN2CCN(c3ccccc3F)CC2)c2ccccc21 | 0 | -71 | 0 | 0
Oc1c(Br)cc(Br)cc1/C=N/n1c(-c2ccccc2)n[nH]c1=S | 0 | -51 | 0 | 0
O=c1c(Cl)c(Cl)cnn1Cc1nnc(-c2ccc(Cl)cc2)o1 | 0 | -87 | 0 | 0
COc1cccc(OC)c1OCC(C)CNCC1CCCO1 (stereo not drawn) | 0 | -66.9 | 0 | 0
O=[N+]([O-])c1cccc(S(=O)(=O)N2CCN(c3nc(-c4cccs4)nc4ccccc34)CC2)c1 | - | - | 0 | -
c1ccc2c(c1)nc1n2CCN1CCN1CCCC1 | 0 | -111.6 | 0 | 0
COC(=O)c1[nH]c2ccc(C)cc2c1NC(=O)CN1CCN(c2ccc(F)cc2)CC1 | 0 | 0 | 0 | 0
CSc1ccc(CN2CCC(C)(Oc3cccc(C#N)c3)C2)cc1 (stereo not drawn) | - | ? | - | 0
COc1cc(C(=O)CC2(O)C(=O)N(Cc3ccccc3Cl)c3ccccc32)cc(OC)c1OC (stereo not drawn) | - | - | - | 0
CC(C)(C)[C@@H]1COC(=O)[C@H](Cc2ccc(F)cc2)CC/C=C\C[C@H](CC(=O)N(CCO)Cc2ccccc2)C(=O)N1 | 0 | 0 | 0 | 0
O=C(CCN1C(=O)c2cccc3cccc(c23)C1=O)N1CCOCC1 | 0 | 0 | 0 | 0
COc1cc(SC)ccc1C(=O)OCC(=O)N1CCN(C(C)=O)CC1 | 0 | -64 | 0 | 0
CCN(CC)c1cc(Cl)nc(N)n1 | 0 | 0 | 0 | 0
COc1ccc(-n2c(-c3cccc(C)c3[N+](=O)[O-])n[nH]c2=S)cc1 | 0 | -57 | 0 | 0
CCN1CCN(CC(=O)N/N=C/c2cc(Br)cs2)CC1 | 0 | -53.5 | 0 | 0
CCCCC(=O)Nc1ncc(Br)s1 | 0 | 0 | 0 | 0
CN(CCOc1ccc(F)cc1)Cc1ccccc1 | 0 | -69.5 | 0 | 0
CN(Cc1ccc(Cl)c(Cl)c1)C(=O)c1ccccc1SCC(=O)N1CCCC1 | 0 | 0 | 0 | 0
C=Cc1c(C)c2cc3[nH]c(cc4nc(cc5nc(cc1[nH]2)C(C)=C5CCC(=O)O)C(CCC(=O)O)=C4C)c(C)c3C=C | 0 | 0 | 0 | 36!
COc1ccccc1OCCCCN1CCN(c2ccccc2OC)CC1 | 0 | -80.5 | 0 | 0
SMILES | B2AR arrestin | DRD3 antagonist | Giardia killer | D3 ag
CCN(CC)c1ccc(C2Nc3cccc4cccc(c34)N2)cc1 | 0 | 0 | 0 | 0
COc1cc(NC(=O)Nc2cccc(-c3noc(C)n3)c2)cc(OC)c1OC | - | - | - | 0
CCn1nc(NS(=O)(=O)c2ccccc2)c2cc3ccc(C)cc3nc21 | 0 | -63.1 | ? | 0
O=C(NC(NNc1ccc([N+](=O)[O-])cc1)(C(F)(F)F)C(F)(F)F)c1ccc(Cl)cc1 | 0 | -74 | 0 | 0
COc1ccc(/C=N/NC(=O)c2cc3c(ccc4ccccc43)o2)cc1OC | 0 | 0 | 0 | 0
COC(=O)c1ccccc1NC(=O)CCS(=O)(=O)c1ccc(Br)s1 | 0 | -52 | 0 | 0
COc1ccc(CN2C3CCCC2CC(NC(=O)Nc2cccc(C)c2)C3)cc1 (stereo not drawn) | 0 | -77.6 | 0 | 0
Cc1ccc(CSC2=NS(=O)(=O)c3ccccc32)cc1 | - | - | 0 | -
COc1ccccc1NS(=O)(=O)c1cc([N+](=O)[O-])ccc1N/N=C/c1c[nH]c2ccccc12 | 0 | -87.6 | 0 | 0
COc1cc2c(cc1OC)C1O[C@](CCCCN3C(=O)c4ccccc4C3=O)(C2)OC2=C1C(=O)OC1(CCCCC1)C2 | 0[9.22 µM] | - | - | -
Cc1ccc(NC(=O)CSc2nc(=O)cc(N)n2-c2ccccc2)cc1 | 0 | 0 | 0 | 0
Cc1ccn2c(NC3CCCC3)c(-c3ccccn3)nc2c1 | 0 | 0 | 0 | 0
CC(=O)Nc1ccc(Nc2ccc3cc(S(=O)(=O)N4CCCCC4)ccc3n2)cc1 | - | - | - | 0
CC(=O)Oc1ccc2ccccc2c1C(NC(=O)C(C)C)c1cccc([N+](=O)[O-])c1 (stereo not drawn) | 0 | 0 | 0 | 0
O=C(NN1C(=O)/C(=C/c2ccc(O)c(O)c2)SC1=S)c1ccccc1 | 0 | -63 | 0 | 0
CCn1cc(C(=O)NCc2ccccc2OC)c(=O)c2cc(S(=O)(=O)N3CCCCC3)ccc21 | - | - | - | 0
COc1cc(C(=O)N/N=C/c2ccc(OC)c(CN3CCN(c4ccc(F)cc4)CC3)c2)ccc1O | 0 | -75 | 0 | 0
COc1ccc(C2(CNC(=O)CCC(=O)O)CCCC2)cc1OC | 0 | -51 | 0 | 0
CCc1ccc(S(=O)(=O)NCc2ccc(C(=O)NCCN(Cc3ccccc3)C(C)C)cc2)cc1 | - | -91 | - | 0
Cc1ccc2nc(N(CCCN(C)C)C(=O)c3ccc(Br)s3)sc2c1 | 0 | -52.7 | 0 | 0
CC1=NN(C(N)=S)C(=O)C1N=Nc1cccc(C)c1 (stereo not drawn) | 1.26µM | 0 | 0 | 0
COc1ccc(C(=O)CCN2CCCCCC2)cc1 | 0 | -54 | 0 | 0
CSc1ccc(OC2(C)CCN(Cc3cc4ccccc4o3)C2)cc1 (stereo not drawn) | - | -74 | - | 0
N/C(=N\O)c1ccc(N2CCN(c3ncccc3C(F)(F)F)CC2)nc1 | 0 | 0 | 0 | 31.0
CN(C)C=Nc1c(I)cc(I)c(CCC(=O)O)c1I | - | - | - | 0
SMILES | B2AR arrestin | DRD3 antagonist | Giardia killer | D3 ag
CC1Cc2cc(S(=O)(=O)CCC(=O)Nc3ccc(Cl)cc3F)ccc2N1C(=O)C1CC1 (stereo not drawn) | - | - | - | 0
O=C1COc2cc(S(=O)(=O)CCC(=O)N3CCN(c4ccccc4)CC3)c(Cl)cc2N1 | - | - | - | 0
Cc1ccc(C(=O)N/N=C/c2ccc(-c3cccc(Cl)c3)o2)cn1 | 0 | 0 | 0 | 0
CN(Cc1ccccc1)C(=O)[C@@H]1CCCN1C(=O)[C@@H]1CCCN1C(=O)c1cccc2ccccc12 | - | -50.1 | - | 0
CCOC(=O)c1ccc(N2C(=O)c3n[nH]c(C)c3C2c2ccc(OCC)cc2)cc1 (stereo not drawn) | - | - | - | 0
Cc1[nH]c(C)c(S(=O)(=O)Nc2ccc(OC(F)(F)F)cc2)c1C(=O)N1CCCCC1 | 0 | -91 | 0 | 0
COc1ccccc1NC(=S)NNC(=O)c1cc(C)n(C)n1 | 0 | -50.4 | 0 | 0
Nc1nc(-c2ccccc2)c(N=Nc2ccccc2Cl)s1 | 0 | -59 | 0 | 0
CCSc1ncnc2nc[nH]c12 | - | - | 0 | -

Screening data (PubChem)
